The text below walks through data of PubChem BioAssay AID504339 (National Center for Advancing Translational Sciences (NCATS), 2011).

Hit rate of the full screen: of about 390,000 compounds, about 17,000 (4.4%) were called active. Not shown: some 8% with an inconclusive outcome. Calls follow the shape of the dose curve; as a rule, active = well fitted inhibition curve with a large enough effect; inconclusive = small, poorly fitted or top-dose-only effect; inactive = no such curve, though single readings can be large or run the other way. For the sample, actives were picked, then their nearest neighbours and some compounds at random.
% is scaled to controls: 0 for no effect and ±100 for the full control effect; potency is read from the fitted curve at half-maximal effect.

This assay deals with Lysine-specific demethylase 4A (Homo sapiens) (UniProt O75164). Briefly: qHTS Assay for Inhibitors of JMJD2A-Tudor Domain. Also: nearly all actives have a fitted effect of over 50% in size. The note with it: AlphaScreen JMJD2A-Tudor / H3K4me3 peptide binding; series mostly up to 114 µM; activity change, negative = inhibition: at the top concentration. (In general: qHTS replaces the single test concentration by a dilution series.)
Lysine-specific demethylase 4A (Homo sapiens), sequence (O75164 whole entry, looked up, the tested form may be a part): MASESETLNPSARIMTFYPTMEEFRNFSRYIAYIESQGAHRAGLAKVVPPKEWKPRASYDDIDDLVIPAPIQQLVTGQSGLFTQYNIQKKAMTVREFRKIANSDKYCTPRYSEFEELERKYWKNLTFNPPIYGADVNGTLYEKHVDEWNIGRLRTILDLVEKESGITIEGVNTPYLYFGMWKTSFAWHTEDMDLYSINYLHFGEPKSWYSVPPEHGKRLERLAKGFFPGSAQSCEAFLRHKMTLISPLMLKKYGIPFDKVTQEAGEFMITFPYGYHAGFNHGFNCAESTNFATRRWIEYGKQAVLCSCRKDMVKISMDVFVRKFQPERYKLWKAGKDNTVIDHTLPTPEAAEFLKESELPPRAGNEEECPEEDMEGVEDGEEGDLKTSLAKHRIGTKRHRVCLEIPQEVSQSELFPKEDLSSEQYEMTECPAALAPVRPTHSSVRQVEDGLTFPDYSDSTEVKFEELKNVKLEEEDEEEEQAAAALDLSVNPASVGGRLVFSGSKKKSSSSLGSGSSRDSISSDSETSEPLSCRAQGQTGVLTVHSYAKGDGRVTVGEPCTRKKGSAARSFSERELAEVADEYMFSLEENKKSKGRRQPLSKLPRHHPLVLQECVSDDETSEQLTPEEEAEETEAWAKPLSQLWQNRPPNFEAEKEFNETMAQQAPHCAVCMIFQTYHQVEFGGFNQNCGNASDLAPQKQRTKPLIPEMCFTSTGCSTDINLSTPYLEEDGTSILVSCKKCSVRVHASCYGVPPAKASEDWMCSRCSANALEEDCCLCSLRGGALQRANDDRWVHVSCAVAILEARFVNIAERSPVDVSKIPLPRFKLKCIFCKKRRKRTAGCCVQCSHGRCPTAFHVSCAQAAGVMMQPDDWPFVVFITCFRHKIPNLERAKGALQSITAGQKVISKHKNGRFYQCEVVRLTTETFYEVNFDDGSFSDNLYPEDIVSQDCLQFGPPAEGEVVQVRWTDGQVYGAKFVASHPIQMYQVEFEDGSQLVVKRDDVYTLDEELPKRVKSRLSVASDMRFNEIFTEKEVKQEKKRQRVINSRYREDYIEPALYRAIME
Turning to `Cc1cc(/C=C2/NC(=O)NC2=O)c(C)n1-c1cccnc1`, the “activity change, negative = inhibition” value is -19.2% (inactive).

In the case of `COC(=O)CCSc1nccn1Cc1ccccc1`, the Potency was 35.5 µM (active).

For `Cc1ccccc1CSCCNC(=O)C1CCN(S(=O)(=O)Cc2ccccc2)CC1`, the “activity change, negative = inhibition” value is -11.9% (inactive).

As for `C=CCCC(=O)Nc1nc(C)c(-c2csc(Nc3ccc(Cl)cc3)n2)s1`, the Potency is 63.1 µM (active).

Turning to `Cc1cccc(NC(=O)CSc2nnc(CNC(=O)c3cccc(C)c3)n2-c2ccccc2)c1`, the “activity change, negative = inhibition” value was -19.5% (inactive).

Consider `COCCn1c(CCC(=O)Nc2cc(C)ccc2C)nc2cccnc21`, for which the “activity change, negative = inhibition” value was -15.1% (inactive).

In the case of `CCOC(=O)C1CCCN(C(=O)Cn2ncc3c(=O)oc4ccc(C)cc4c32)C1` (centres undefined), the “activity change, negative = inhibition” value was -15.3% (inactive).

Turning to `COc1ccc(-c2nn(CC(=O)NC3CCCC3)c3c2cnc2ccc(F)cc23)cc1`, the “activity change, negative = inhibition” value is -9.67% (inactive).

As to `Cc1ccc(C(=O)Nc2ccccc2F)cc1S(=O)(=O)N1CCOCC1`, the “activity change, negative = inhibition” value was 2.94% (inactive).

On to `COC(=O)c1ccc(NC(=S)NN2CCOCC2)cc1`, for which the “activity change, negative = inhibition” value is -4.79% (inactive).

Consider `COc1cc(C)c(S(=O)(=O)N2CCOCC2)c(C)c1C`, for which the “activity change, negative = inhibition” value is 0% (inactive).

Consider `Cc1c(OC(C)C(=O)N[C@@H](Cc2ccccc2)C(=O)O)ccc2c3c(c(=O)oc12)CCCC3` (some centres undefined), for which the “activity change, negative = inhibition” value is -10.9% (inactive).

In the case of `Cn1c(SCC(=O)N2CCCc3ccccc32)ncc(C(=O)Nc2ccc(F)cc2)c1=O`, the “activity change, negative = inhibition” value was 2.27% (inactive).

With `CCN(CC)S(=O)(=O)c1ccc(NC(=O)c2cccnc2Cl)c(NC(=O)c2cccnc2Cl)c1`, the Potency is 31.6 µM (active).

For `CCc1ccc(CNC(=O)c2ccc(CS(=O)c3ccc(Br)cc3)o2)cc1` (centres undefined), the “activity change, negative = inhibition” value was -2.68% (inactive).

In the case of `CCOc1ccc(CNC(=O)Cn2cc3c(n2)-c2c(oc(C(=O)N4CCCC4)c2C)CC3)cc1`, the “activity change, negative = inhibition” value was -14.7% (inactive).

In the case of `COC(=O)c1ccc(NC(=O)C23CC4CC(C2)CC(n2cnc(Cl)n2)(C4)C3)cc1`, the Potency is 56.2 µM (active).

As to `O=C(NCc1ccc2c(c1)OCO2)C12CC3CC(CC(C3)C1)C2`, the “activity change, negative = inhibition” value was -2.7% (inactive).

Consider `COC(=O)COc1ccc2c(c1C)O/C(=C\c1ccco1)C2=O`, for which the “activity change, negative = inhibition” value was -23.9% (inactive).

For the molecule `Cc1cc(NC(=O)[C@H](C)NC(=O)c2ccco2)ccc1Br`, the “activity change, negative = inhibition” value is -13% (inactive).

On to `CCCC(=O)Nc1ccc(NC(=O)c2sc3ccccc3c2Cl)cc1`, for which the “activity change, negative = inhibition” value is -8.17% (inactive).

In the case of `CSc1ncc(C(=O)NCc2ccccc2Cl)c(C(F)(F)F)n1`, the “activity change, negative = inhibition” value was -0.99% (inactive).

As to `Cc1ccc2c(=O)c(C(=O)c3ccc(F)cc3)cn(CC(=O)NC3CCCCC3)c2n1`, the “activity change, negative = inhibition” value was -17.2% (inactive).

As to `Cc1ccc(NC(=O)c2cc3cc(C)ccc3n2C)cc1`, the “activity change, negative = inhibition” value is -7.95% (inactive).

For the molecule `COc1cc(OC)c(C(=O)Nc2ccc(N(C)C)cc2)cc1OC`, the Potency is 79.4 µM (active).

As to `C#CCOCCOCCOCCNc1nc(N2CCN(C(=O)C([C@@H](C)O)n3cc([C@@H](N)CCCCN)nn3)CC2)nc(N2CCN(C(=O)[C@H](CCCCN)n3cc(CN)nn3)CC2)n1` (some centres undefined), the Potency is 79.4 µM (active).

Take `O=[N+]([O-])c1ccccc1/C=N/n1c(COc2ccccc2)n[nH]c1=S`: the Potency was 50.1 µM (active).

With `COC(C(=O)Nc1ccc(C(C)=O)cc1)c1ccccc1` (centres undefined), the “activity change, negative = inhibition” value was -6.88% (inactive).

Regarding `O=C(CN1C(=O)COc2ccc(S(=O)(=O)N3CCOCC3)cc21)N1CCN(c2cccc(Cl)c2)CC1`, the “activity change, negative = inhibition” value was -21.2% (inactive).

In the case of `COc1cc2nc(SCc3ccc(F)cc3)n3nc(CCn4c(C)nc5ccccc54)nc3c2cc1OC`, the “activity change, negative = inhibition” value was -21.7% (inactive).

As to `COc1ccc(/C=C/c2noc(-c3ccccc3O)n2)cc1OC`, the “activity change, negative = inhibition” value is -1.37% (inactive).

For `Cc1c(C)c(C)c(S(=O)(=O)NCCc2ccccn2)c(C)c1C`, the “activity change, negative = inhibition” value is -7.58% (inactive).

In the case of `Cc1ccc2[nH]cc(CCCN3C(=O)c4ccccc4C3=O)c2c1`, the Potency was 22.4 µM (active).

As to `CCOc1ccccc1CNC(=O)C1CCCN(S(=O)(=O)c2ccc3c(ccn3C)c2)C1` (centres undefined), the “activity change, negative = inhibition” value was -24% (inactive).

For `N#C/C(=C(\O)C(F)(F)F)c1nnc2n1CCCCC2`, the “activity change, negative = inhibition” value was 1.4% (inactive).

With `COc1cccc2sc(NNC(=O)c3nc4ccccc4s3)nc12`, the Potency is 50.1 µM (active).

Regarding `COc1ccc(-c2nc3ccccc3o2)cc1NC(=O)c1cc([N+](=O)[O-])ccc1N1CCOCC1`, the “activity change, negative = inhibition” value was -3.73% (inactive).

`CC(C)CNc1ncnc2c1nnn2C`: the “activity change, negative = inhibition” value was -14.6% (inactive).

Turning to `Cc1ccc(S(=O)(=O)N2CCOCC2)cc1C(=O)Nc1ccccc1N1CCCC1`, the “activity change, negative = inhibition” value was -24.7% (inactive).

Turning to `CCNC(=S)N1CCN(c2ncccn2)CC1`, the “activity change, negative = inhibition” value is -18.4% (inactive).

On to `Cn1c(=O)[nH]c(=O)c2c1nc(N1CCN(CCO)CC1)n2CCSc1nc2ccccc2s1`, for which the “activity change, negative = inhibition” value was -14.6% (inactive).

Regarding `Cc1cc(C)cc(NC(=O)CCN2C(=O)c3ccccc3C2=O)c1`, the “activity change, negative = inhibition” value was -14.1% (inactive).

Consider `CCCOc1ccc(C2C(C(=O)c3ccc(C)o3)=C(O)C(=O)N2CCCn2ccnc2)cc1` (centres undefined), for which the “activity change, negative = inhibition” value was -17.6% [at 11.4 µM] (inactive).

In the case of `O=C(c1cc(-c2ccc(Cl)cc2)on1)N1CCN(c2ccccc2)CC1`, the “activity change, negative = inhibition” value was -7.59% (inactive).

For the molecule `CCc1ccc(NC(=O)c2cc(S(=O)(=O)NC3CCCCCC3)ccc2F)cc1`, the “activity change, negative = inhibition” value is -16.5% (inactive).

With `O=C(O)C1CCN1C1CCCCC1` (centres undefined), the Potency was 31.6 µM (active).

Regarding `CCOC(=O)N1CCN(CCC(=O)Nc2cc(OC)ccc2OC)CC1`, the “activity change, negative = inhibition” value is -18.9% (inactive).

On to `O=C(NCCCO)C(=O)Nc1c2c(nn1-c1ccccc1)CSC2`, for which the “activity change, negative = inhibition” value was 6.49% (inactive).

On to `COc1ccc(OC)c(Nc2nc3ccccc3n3cnnc23)c1`, for which the “activity change, negative = inhibition” value is -5.88% [at 11.4 µM] (inactive).

Regarding `Cc1ccc(NC(=O)c2cc(-c3ccc(C)o3)nc3ccccc23)nc1`, the Potency is 35.5 µM (active).

`O=C(c1ccc(CSc2ccccc2)cc1)N1CCCCCC1`: the “activity change, negative = inhibition” value was -5.41% (inactive).

`COc1ccc(NS(=O)(=O)c2cc(NC(=O)/C=C/c3cc(OC)c(OC)c(OC)c3)ccc2N2CCCCC2)cc1`: the “activity change, negative = inhibition” value was -34.4% (inactive).

As to `CCc1ccc(CNCc2c(C(=O)O)n(Cc3ccc(F)cc3Cl)c3cc(OC)ccc23)cc1`, the “activity change, negative = inhibition” value is -18.7% (inactive).

`COc1ccc(S(=O)(=O)NCc2ccc(C(=O)N(C)Cc3ccco3)cc2)cc1`: the “activity change, negative = inhibition” value is -22% (inactive).
